Results: PubChem BioAssay (NCATS)
“And” between values parts separate entries of the source, which are not always exact repeats. Equal entries are not always repeated. Records with an inconclusive call do not appear. The source made the active and inactive calls. Unless noted, calls follow the shape of the dose curve; as a rule, active = well fitted curve in the direction sought with a large enough effect; inconclusive = small, poorly fitted or top-dose-only effect, or another doubt; inactive = no such curve, though single readings can be large; an effect the other way counts as inactive or inconclusive.

Columns and labels:
[1] = MultiTox-Fluor Cytotoxicity Assay - LYMP1-001 - Live Cells (AID 947);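 also: 0% = DMSO only and full inhibition = tetraoctylammonium bromide control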
[2] = MultiTox-Fluor Cytotoxicity Assay - LYMP1-002 - Dead Cells (AID 960);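 also: 0% = DMSO and 100% = tetraoctylammonium bromide; nearly all actives have a fitted effect of over 60% in size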
Procedure, shortened: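 Human lymphoblastoid cells (LYMP1-002), 2500/well in complete medium, were exposed to compounds for 16 hr at 37 C. Dead-cell protease activity was read as bis-AAF-R110 fluorescence (Ex/Em 485/520), normalized to DMSO and 15 uM tetraoctylammonium bromide; AC50 from Hill fits.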

[3] = Cell Viability - LYMP2-009 (AID 968);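 also: series mostly up to about 92 µM; 0% = DMSO alone and the full-kill end = tetraoctylammonium bromide at 92 µM; nearly all actives have a fitted effect of over 55% in size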
[4] = Cell Viability - LYMP2-024 (AID 988);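 also: plate controls were DMSO only for no effect and 92 µM tetraoctylammonium bromide for full effect; nearly all actives have a fitted effect of over 60% in size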
Procedure, shortened: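 Human lymphoblastoid cells (2500/well) in complete medium were preincubated 5 hr at 37 C, then exposed to compounds for 24 hr at 37 C. Intracellular ATP was read by CellTiter-Glo luminescence; AC50 from Hill-equation fits of concentration-response data.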

[5] = target: Estrogen receptor (Homo sapiens) (UniProt P03372); assay: qHTS assay for small molecule antagonists of estrogen receptor alpha signaling (AID 588513; active = well fitted curve in the direction sought with a large enough effect in the signal ratio, with a control signal flat, not every such curve was filed as active; the % refers to the signal ratio; also: % is scaled to controls: 0 for no effect and ±100 for the full control effect)
Estrogen receptor (Homo sapiens), sequence (P03372 whole entry, looked up): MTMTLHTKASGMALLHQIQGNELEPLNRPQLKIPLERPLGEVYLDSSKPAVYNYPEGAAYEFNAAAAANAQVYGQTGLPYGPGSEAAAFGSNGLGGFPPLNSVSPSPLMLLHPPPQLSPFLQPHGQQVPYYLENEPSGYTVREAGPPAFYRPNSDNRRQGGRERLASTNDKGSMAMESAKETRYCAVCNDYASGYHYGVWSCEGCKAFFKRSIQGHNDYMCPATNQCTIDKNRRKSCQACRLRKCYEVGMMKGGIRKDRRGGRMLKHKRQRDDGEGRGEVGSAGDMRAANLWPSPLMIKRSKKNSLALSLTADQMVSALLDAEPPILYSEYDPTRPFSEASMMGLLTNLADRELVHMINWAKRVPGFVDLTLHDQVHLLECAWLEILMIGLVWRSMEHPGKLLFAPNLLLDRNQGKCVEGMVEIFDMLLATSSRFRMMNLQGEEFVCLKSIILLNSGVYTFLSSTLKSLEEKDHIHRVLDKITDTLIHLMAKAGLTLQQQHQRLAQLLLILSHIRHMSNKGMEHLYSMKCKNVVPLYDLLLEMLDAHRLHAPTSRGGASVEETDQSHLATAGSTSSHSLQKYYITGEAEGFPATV
Procedure, shortened: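 Fluorescence from CCF4 substrate after 2 h at room temperature gave reporter activity; cells had been exposed to compound and 0.5nM 17-beta-estradiol for 18 h at 37 C. Hill-equation fitting yielded IC50 and maximal response.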

[6] = target: Estrogen receptor (Homo sapiens) (UniProt P03372); assay: qHTS assay for small molecule agonists of estrogen receptor alpha signaling (AID 588514; calls by dose curve;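 also: 0% = vehicle only and 100% = reference agonist; nearly all actives have a fitted effect of over 70% in size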)
Procedure, shortened: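 ER-alpha-UAS-bla GripTite HEK 293 cells in medium with 2% charcoal/dextran-treated FBS were treated with compound titrations at 37 C for 18 hrs; beta-lactamase reporter read by CCF4 fluorescence after 2 hrs at RT.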

[7] = target: Bile acid receptor (Homo sapiens) (UniProt Q96RI1); assay: qHTS assay for small molecule agonists of farnesoid X receptor signaling (AID 588527; calls by dose curve;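 also: series mostly up to about 77 µM; 0% = vehicle basal and 100% = reference agonist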); details: HEK293T FXR-UAS-bla, beta-lactamase ratio, 16 h; hits give high values
Bile acid receptor (Homo sapiens), sequence (Q96RI1 whole entry, looked up): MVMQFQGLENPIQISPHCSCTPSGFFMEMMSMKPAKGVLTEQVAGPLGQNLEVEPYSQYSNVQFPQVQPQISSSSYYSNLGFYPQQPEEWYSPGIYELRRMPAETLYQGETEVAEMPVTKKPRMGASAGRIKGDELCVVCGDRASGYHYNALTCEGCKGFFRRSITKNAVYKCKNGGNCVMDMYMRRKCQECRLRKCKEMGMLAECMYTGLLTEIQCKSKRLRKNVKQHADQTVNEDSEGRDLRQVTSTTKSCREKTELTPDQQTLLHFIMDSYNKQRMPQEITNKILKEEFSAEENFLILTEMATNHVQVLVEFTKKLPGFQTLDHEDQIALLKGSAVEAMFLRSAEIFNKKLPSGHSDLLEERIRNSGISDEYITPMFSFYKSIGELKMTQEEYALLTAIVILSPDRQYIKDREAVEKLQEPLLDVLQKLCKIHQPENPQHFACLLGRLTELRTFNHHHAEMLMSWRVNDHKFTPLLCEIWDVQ
Procedure, shortened: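 Read-out: beta-lactamase reporter fluorescence with CCF4 substrate in GeneBLAzer FXR-UAS-bla HEK293T cells, after 16 h compound exposure at 37 C. Response scaled between DMSO basal (0%) and chenodeoxycholic acid at 100 uM (100%).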

[8] = target: Glucocorticoid receptor (Homo sapiens) (UniProt P04150); assay: qHTS assay for small molecule antagonists of glucocorticoid receptor signaling (AID 588533; active = well fitted inhibition curve with a large enough effect in the signal ratio, with a control signal flat, not every such curve was filed as active; the % refers to the signal ratio;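 also: cells stimulated with 2 nM dexamethasone as agonist; % is scaled to controls: 0 for no effect and ±100 for the full control effect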)
Glucocorticoid receptor (Homo sapiens), sequence (P04150 whole entry, looked up): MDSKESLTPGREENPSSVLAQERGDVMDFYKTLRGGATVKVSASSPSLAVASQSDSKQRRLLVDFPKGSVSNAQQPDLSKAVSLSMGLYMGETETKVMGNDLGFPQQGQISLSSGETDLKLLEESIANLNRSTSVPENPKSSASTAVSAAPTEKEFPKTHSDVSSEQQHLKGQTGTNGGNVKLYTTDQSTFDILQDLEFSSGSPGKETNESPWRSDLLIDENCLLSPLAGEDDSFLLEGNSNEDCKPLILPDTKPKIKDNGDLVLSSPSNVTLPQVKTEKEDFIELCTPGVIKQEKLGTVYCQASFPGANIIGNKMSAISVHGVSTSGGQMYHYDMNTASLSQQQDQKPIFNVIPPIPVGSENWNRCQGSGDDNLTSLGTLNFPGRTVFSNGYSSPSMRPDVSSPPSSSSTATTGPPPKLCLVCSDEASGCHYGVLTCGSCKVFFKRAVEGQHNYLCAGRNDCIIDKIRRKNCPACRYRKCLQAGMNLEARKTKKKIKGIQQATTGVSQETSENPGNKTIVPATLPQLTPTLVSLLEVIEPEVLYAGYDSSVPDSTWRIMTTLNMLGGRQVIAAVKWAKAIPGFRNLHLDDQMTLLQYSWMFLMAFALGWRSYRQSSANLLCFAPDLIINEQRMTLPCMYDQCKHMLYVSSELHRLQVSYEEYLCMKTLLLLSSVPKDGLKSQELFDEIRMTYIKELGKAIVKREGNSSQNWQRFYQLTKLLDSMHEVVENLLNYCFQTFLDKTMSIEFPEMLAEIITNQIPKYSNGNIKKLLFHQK
Procedure, shortened: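 Antagonist-mode qHTS: compound titrations added to GRE-bla HeLa cells, then dexamethasone 2 nM final; 18 h, 37 C. CCF4 FRET fluorescence normalized to dexamethasone and DMSO; IC50 from Hill fit.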

[9] = target: Peroxisome proliferator-activated receptor delta (Homo sapiens) (UniProt Q03181); assay: qHTS assay for small molecule agonists of peroxisome proliferator-activated receptor delta signaling (AID 588534; calls by dose curve;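 also: 0% = DMSO basal wells and 100% = positive control agonist at 10 µM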)
Peroxisome proliferator-activated receptor delta (Homo sapiens), sequence (Q03181 whole entry, looked up): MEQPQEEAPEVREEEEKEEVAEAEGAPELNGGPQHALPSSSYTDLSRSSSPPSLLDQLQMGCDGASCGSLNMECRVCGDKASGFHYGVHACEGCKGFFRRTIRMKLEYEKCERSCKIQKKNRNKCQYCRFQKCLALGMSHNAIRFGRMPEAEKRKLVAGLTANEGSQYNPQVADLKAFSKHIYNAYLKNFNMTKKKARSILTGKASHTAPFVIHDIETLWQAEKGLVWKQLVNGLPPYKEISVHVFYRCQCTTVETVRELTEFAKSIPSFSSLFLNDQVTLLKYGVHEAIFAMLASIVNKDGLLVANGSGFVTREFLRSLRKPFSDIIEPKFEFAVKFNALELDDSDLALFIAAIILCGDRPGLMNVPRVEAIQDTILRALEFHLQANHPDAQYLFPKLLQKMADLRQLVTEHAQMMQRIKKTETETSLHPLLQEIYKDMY
Procedure, shortened: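 Cell-based beta-lactamase reporter assay run in agonist mode: cells seeded and incubated 5 hrs at 37 C, compounds added and incubated 18 hrs at 37 C. CCF4 dye fluorescence read after 2 hrs at RT; EC50 and efficacy from Hill fits.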

[10] = target: Peroxisome proliferator-activated receptor gamma (Homo sapiens) (UniProt P37231); assay: qHTS assay for small molecule agonists of peroxisome proliferator-activated receptor gamma signaling (AID 588536; active = well fitted curve in the direction sought with a large enough effect in the signal ratio, with a control signal flat, not every such curve was filed as active; the % refers to the signal ratio;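 also: 0% = DMSO basal wells and 100% = rosiglitazone at 2 µM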)
Procedure, shortened: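 Test agents, titrated, stimulated HEK293 UAS-bla cells overnight (16 h, 37 C). Substrate CCF4 was then added for two hours at room temperature before fluorescence reading.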

[11] = target: Vitamin D3 receptor (Homo sapiens) (UniProt P11473); assay: qHTS assay for small molecule agonists of vitamin D receptor signaling (AID 588543; calls by dose curve;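 also: 0% = DMSO basal and 100% = reference agonist control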)
Vitamin D3 receptor (Homo sapiens), sequence (P11473 whole entry, looked up): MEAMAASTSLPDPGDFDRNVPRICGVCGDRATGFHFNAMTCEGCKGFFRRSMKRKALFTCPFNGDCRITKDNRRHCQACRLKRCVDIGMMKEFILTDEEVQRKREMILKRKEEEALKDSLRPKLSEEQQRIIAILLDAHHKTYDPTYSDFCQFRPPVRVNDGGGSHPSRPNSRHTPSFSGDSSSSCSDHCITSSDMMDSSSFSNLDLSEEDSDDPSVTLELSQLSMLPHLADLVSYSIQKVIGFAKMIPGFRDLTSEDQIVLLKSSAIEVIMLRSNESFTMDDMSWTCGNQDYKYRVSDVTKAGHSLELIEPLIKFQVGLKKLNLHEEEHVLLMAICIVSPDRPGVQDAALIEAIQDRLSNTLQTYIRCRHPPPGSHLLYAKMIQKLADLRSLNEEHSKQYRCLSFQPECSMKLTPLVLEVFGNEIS
Procedure, shortened: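 Reporter cells (HEK293T, VDR-UAS-bla) were seeded in medium with 2% charcoal-stripped serum and incubated 5 h, then compounds in concentration series were added for 16 h at 37 °C. Stimulation was scaled between DMSO basal and 50 nM 1α,25-dihydroxyvitamin D3.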

[12] = target: Thyroid hormone receptor beta (Homo sapiens) (UniProt P10828); assay: qHTS assay for small molecule agonists of thyroid hormone receptor beta signaling (AID 588545; calls by dose curve;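 also: 0% = DMSO only and 100% = 10 nM T3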)
Thyroid hormone receptor beta (Homo sapiens), sequence (P10828 whole entry, looked up): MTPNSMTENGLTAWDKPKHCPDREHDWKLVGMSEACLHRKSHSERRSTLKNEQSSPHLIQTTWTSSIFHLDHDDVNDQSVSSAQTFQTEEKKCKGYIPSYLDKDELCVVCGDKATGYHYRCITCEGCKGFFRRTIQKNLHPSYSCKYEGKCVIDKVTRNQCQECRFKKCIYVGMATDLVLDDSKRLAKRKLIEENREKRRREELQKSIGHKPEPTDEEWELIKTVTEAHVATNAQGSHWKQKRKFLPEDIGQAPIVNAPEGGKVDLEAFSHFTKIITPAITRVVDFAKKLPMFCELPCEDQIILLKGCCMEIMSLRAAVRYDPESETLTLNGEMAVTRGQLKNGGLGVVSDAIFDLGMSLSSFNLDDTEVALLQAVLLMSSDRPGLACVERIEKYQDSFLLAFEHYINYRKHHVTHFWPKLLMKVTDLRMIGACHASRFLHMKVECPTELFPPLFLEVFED
Procedure, shortened: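 TR-UAS-bla GripTite HEK 293 cells (2500/well, medium with 2% charcoal/dextran FBS) were treated in agonist mode for 18 h at 37 C, titrated. Beta-lactamase was read by CCF4 ratio after 2 h; normalized to 10 nM T3 (100%) and DMSO, Hill-fitted for EC50 and efficacy.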

[13] = target: Thyroid hormone receptor beta (Homo sapiens) (UniProt P10828); assay: qHTS assay for small molecule antagonists of thyroid hormone receptor beta signaling (AID 588547; active = well fitted inhibition curve with a large enough effect in the signal ratio, with a control signal flat, not every such curve was filed as active; the % refers to the signal ratio;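 also: cells stimulated with 0.4 nM T3 agonist during compound exposure; series mostly up to about 77 µM; % is scaled to controls: 0 for no effect and ±100 for the full control effect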); details: TR-UAS-bla HEK293, beta-lactamase ratio, antagonist mode, 18 h
Procedure, shortened: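 TR-UAS-bla GripTite HEK293 cells in 2% charcoal/dextran FBS medium; compounds 0.59 nM to 92 uM with T3 at 0.4nM final, 18 h at 37 C. Beta-lactamase read by CCF4 fluorescence (460/530 nm); Hill fits gave IC50 and efficacy.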

[14] = target: Voltage-gated inwardly rectifying potassium channel KCNH2 (Homo sapiens) (UniProt Q12809); assay: qHTS Assay for Small Molecule Inhibitors of the Human hERG Channel Activity (AID 588834);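 also: top concentration of the series differs between compounds; % is scaled to controls: 0 for no effect and ±100 for the full control effect; lower thallium flux fluorescence means stronger hERG block; nearly all actives have a fitted effect of over 50% in size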
Voltage-gated inwardly rectifying potassium channel KCNH2 (Homo sapiens), sequence (Q12809 whole entry, looked up): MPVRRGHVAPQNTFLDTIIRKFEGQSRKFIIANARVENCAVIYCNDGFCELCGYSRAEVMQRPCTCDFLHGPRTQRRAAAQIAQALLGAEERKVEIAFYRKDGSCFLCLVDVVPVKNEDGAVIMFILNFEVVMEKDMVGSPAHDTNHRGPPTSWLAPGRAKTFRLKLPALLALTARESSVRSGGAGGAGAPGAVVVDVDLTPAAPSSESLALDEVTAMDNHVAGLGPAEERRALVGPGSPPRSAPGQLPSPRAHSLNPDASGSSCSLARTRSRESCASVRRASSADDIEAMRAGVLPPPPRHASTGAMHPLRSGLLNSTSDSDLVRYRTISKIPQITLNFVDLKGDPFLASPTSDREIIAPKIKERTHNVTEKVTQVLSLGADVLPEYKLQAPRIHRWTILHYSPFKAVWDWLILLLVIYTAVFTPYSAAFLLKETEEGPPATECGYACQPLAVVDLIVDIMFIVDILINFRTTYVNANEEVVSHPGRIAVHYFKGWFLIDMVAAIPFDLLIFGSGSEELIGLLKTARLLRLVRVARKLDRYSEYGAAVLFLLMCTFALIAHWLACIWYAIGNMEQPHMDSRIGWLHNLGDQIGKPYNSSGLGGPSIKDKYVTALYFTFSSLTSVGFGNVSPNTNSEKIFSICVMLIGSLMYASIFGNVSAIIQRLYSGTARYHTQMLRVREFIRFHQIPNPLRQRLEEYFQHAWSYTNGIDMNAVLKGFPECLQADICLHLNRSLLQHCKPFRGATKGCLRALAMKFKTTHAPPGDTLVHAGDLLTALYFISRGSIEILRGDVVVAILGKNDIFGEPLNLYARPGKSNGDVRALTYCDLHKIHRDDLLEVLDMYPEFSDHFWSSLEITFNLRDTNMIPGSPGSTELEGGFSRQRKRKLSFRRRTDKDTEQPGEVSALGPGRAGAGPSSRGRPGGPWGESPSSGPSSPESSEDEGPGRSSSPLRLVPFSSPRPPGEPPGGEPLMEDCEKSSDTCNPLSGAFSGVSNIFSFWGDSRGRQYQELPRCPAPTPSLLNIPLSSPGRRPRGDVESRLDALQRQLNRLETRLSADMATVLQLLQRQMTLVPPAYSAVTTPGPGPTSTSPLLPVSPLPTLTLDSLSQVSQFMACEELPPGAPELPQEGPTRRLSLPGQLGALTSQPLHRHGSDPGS
Procedure, shortened: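 hERG-BacMam U2OS, 2000 cells/well; 0.7X FluxOR loading 1 hr RT dark; cpd ~10 min 37 °C; stim buffer; FDSS fluorescence 2 min @ 1 s; AC50 Hill fit.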

[15] = qHTS assay for small molecule agonists of the antioxidant response element (ARE) signaling pathway (AID 651741; active = well fitted activation curve with a large enough effect in the signal ratio; the % refers to the signal ratio; also: potency is read from the fitted curve at half-maximal effect; as to activation: % of control where 0% means no effect)
Procedure, shortened: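 HepG2 ARE-bla cells plated at 2,000 cells/well and incubated 5 h at 37 C/5% CO2 received 23 nL compound in DMSO. After 16 h at 37 C, LiveBLAzer B/G FRET substrate was applied for 2 h at room temperature and fluorescence read.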

[16] = qHTS assay for environmental chemicals that activate the Aryl hydrocarbon Receptor (AhR) signaling pathway (AID 651777); details: 1A2-DRE human hepatoma cells, luciferase, 24 h; activation: hits give high values; also: % of control where 0% means no effect; nearly all actives have a fitted effect of over 15% in size
Procedure, shortened: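 Human hepatoma 1A2-DRE cells, stably carrying a dioxin response element and CYP1A2 promoter driving luciferase, were exposed to compounds for 24 hr at 37 C and 5% CO2. Luciferase signal was then read after 30 min One-Glo at room temperature.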

[17] = target: Nuclear receptor ROR-gamma (Homo sapiens) (UniProt P51449); assay: qHTS assay for small molecule antagonists of the retinoid-related orphan receptor gamma (ROR-gamma) signaling pathway (AID 651802); also: series mostly up to about 92 µM; % is scaled to controls: 0 for no effect and ±100 for the full control effect; nearly all actives have a fitted effect of over 60% in size
Nuclear receptor ROR-gamma (Homo sapiens), sequence (P51449 whole entry, looked up): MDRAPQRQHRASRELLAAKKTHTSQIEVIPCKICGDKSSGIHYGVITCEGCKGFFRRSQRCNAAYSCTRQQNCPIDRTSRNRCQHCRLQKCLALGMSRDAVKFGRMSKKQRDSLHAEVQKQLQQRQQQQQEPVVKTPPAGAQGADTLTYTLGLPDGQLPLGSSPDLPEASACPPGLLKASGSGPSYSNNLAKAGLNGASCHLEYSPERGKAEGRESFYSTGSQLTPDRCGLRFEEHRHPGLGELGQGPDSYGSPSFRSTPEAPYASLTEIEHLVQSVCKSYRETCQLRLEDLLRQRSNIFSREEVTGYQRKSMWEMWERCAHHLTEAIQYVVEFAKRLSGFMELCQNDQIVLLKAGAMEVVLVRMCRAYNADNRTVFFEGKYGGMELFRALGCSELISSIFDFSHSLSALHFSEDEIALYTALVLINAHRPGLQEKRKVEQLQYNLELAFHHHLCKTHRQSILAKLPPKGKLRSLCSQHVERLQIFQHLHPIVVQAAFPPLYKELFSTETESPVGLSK
Procedure, shortened: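 CHO cells carrying TET-inducible ROR-gamma and an ROR response element–luciferase reporter were exposed to compound, then induced with doxycycline. After 16hr at 37C, luminescence was read; lower signal indicates antagonism.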

[18] = target: Nuclear receptor subfamily 1 group I member 2 (Rattus norvegicus) (UniProt Q9R1A7); assay: qHTS assay for small molecule activators of the rat pregnane X receptor (rPXR) signaling pathway (AID 651751; call rule not given here; also: 0% is about no effect); details: rPXR reporter cells, luciferase (One-Glo), 24 h
[19] = qHTS assay for small molecule activators of the human pregnane X receptor (PXR) signaling pathway (AID 720659; call rule not given here; also: 0% is about no effect)
[20] = qHTS assay for small molecule activators of the p53 signaling pathway (AID 651743; active = well fitted activation curve with a large enough effect in the signal ratio, not every such curve was filed as active; the % refers to the signal ratio; also: series mostly up to about 92 µM; % of control where 0% means no effect); details: HCT-116 p53RE-bla, beta-lactamase FRET ratio, 16 h; activation: hits give high values
Procedure, shortened: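 HCT-116 p53RE-bla, 4,000 cells/well; 5 h settle; cpd/DMSO 16 h, 37 C; LiveBLAzer B/G 2 h RT; fluorescence intensity.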

CC(O)CCl (configuration not stated)
active: Potency [15] 54.5 µM
inactive: Potency [1] | Potency [2] | Potency [3] | Potency [4] | Potency [5] | Potency [6] | activation [7] -2.4% and 3.49% | Potency [8] | outcome [9] | outcome [10] | outcome [11] | outcome [12] | activity change % (negative = inhibition) [13] -4.17% | Potency [14] | activation [16] 0.217% and 1.37% | Potency [17] | max response [18] 4.48% and -2.85% | outcome [19]

OCC(Br)CBr (configuration not stated)
inactive: Potency [1] | Potency [2] | Potency [3] | Potency [4] | Potency [5] | Potency [6] | activation [7] 0.562% | Potency [8] | outcome [9] | outcome [10] | outcome [11] | activity change % (negative = inhibition) [13] 1.09% | Potency [14] | Potency [15] | activation [20] 1.53% | activation [16] -1.14% | Potency [17] | outcome [19]

C=CC(C)(CCC=C(C)C)OC(C)=O (configuration not stated)
inactive: activation [7] -2.23%

CCCC(=O)Cl
inactive: Potency [1] | Potency [2] | Potency [3] | Potency [4] | Potency [5] | Potency [6] | activation [7] 0.327% | Potency [8] | outcome [9] | outcome [10] | outcome [11] | outcome [12] | activity change % (negative = inhibition) [13] 3.8% | Potency [14] | activation [20] -0.024% | activation [16] -2.02% | Potency [17] | max response [18] -1.41% | outcome [19]

Clc1cccc(C(Cl)(Cl)Cl)n1
inactive: Potency [1] | Potency [3] | Potency [4] | Potency [5] | Potency [6] | activation [7] 0.959% and 2.76% | outcome [10] | outcome [12] | activity change % (negative = inhibition) [13] -14.1% and -4.27% | Potency [14] | Potency [15] | activation [20] 0.471% and 1.28% | activation [16] -1.44% and -0.611% | Potency [17] | max response [18] -2.08% and -3.74% | outcome [19]

CC(=O)[O-].CC(=O)[O-].O.O.O.[Pb+2]
active: Potency [15] 33.5 µM and 37.6 µM
inactive: Potency [1] | Potency [2] | Potency [3] | Potency [4] | outcome [12] | activity change % (negative = inhibition) [13] -0.227% | Potency [14] | activation [16] 1.24% and 0.452%

O=C(Cl)C(Cl)(Cl)Cl
inactive: Potency [1] | Potency [2] | Potency [3] | Potency [4] | Potency [5] | Potency [6] | activation [7] -1.96% | Potency [8] | outcome [9] | outcome [10] | outcome [11] | outcome [12] | activity change % (negative = inhibition) [13] -5.79% | Potency [14] | Potency [15] | activation [20] -0.85% | activation [16] 0.0046% | Potency [17] | max response [18] -0.469% | outcome [19]
